Test results as given in the supplement of paper PMC6555819.

Tested on: RARg:RXRa (NR concentration 270 nM, RXRa partner concentration 90 nM)
Test: PBM binding z-score (relative to random genomic background probes); higher = stronger binding; sequences stand for … in GC…GCGATTGACAGCGTAGAATGAAGG
Summary of the method: (§1)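 Ligand-free nuclear receptor dimers were applied to custom Agilent 4×180K protein-binding microarrays whose double-stranded probes carried direct-repeat seeds, single-nucleotide variants, half-site ablations and random human genomic background sequences in 34-nt variable regions. Incubation lasted 1 h. Binding z-scores were computed against the random background probes from regression-normalized fluorescence.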

Sequence	PBM binding z-score
GCTGCTTGGTCAGGTTGGTCAGCTAACGGGTACG	-0.088
TCTTGTAGATCAACAGGACGTTAAGAAAGATCGA	0.531
TATACAGGGTCCAAGGCCAGAGTACGAATGTCGA	0.986
TCTTGTAGATCAAGCAAGTTAAGAAAGCCTGAGT	-0.21
GCTGCTAGGTCAGGTTGGTCAGCTACCGGGTACG	2.17
CGTCCAAGGTCAATGCTAGGTCATTGAAAGCATT	7.82
TCATATAGGTAAAACAGGTGAAAGTCGGCATCTA	0.572
AGACTGAGGTTATTAAGATCAGGGAATTGCGGTC	1.13
ATCGTAAGGTCGACGAGGTGAGTATACACCGTTT	3.18
CGTCCTAGGTCAGAGAGGTCAGTGAATGCCGAGT	5.31
CCTCGGAAGACAACAGGAGGTCAGAGCTGCCAGA	1.94
TAACCTAGGTCAGATCGGGCCAGTATACGCTATA	3.36
AATCAAAGTTCAGGACGAGGTAACGTAAAGCACG	4.66
CCGACTGGGGCAGAAAGGTTATCATACCATCCGG	1.48
CGAACTAGGTCATTGACAGGACAGTGCATAGTAA	4.65
TATACAGGGGCAAAGGCCAGAGTACGAATGTCGA	1.95
CGAACTAGGTCATTGACAGGACAGTGATTAGTAA	4.5
AGAACGAGGTTACCAAAGATCAGGGAAACGCTTG	1.94

Tested on: RARg homodimer (NR concentration 270 nM)
Test: as above
Summary of the method: as §1

Sequence	PBM binding z-score
TCATATAGGTGATACAGGTGAAAGTCGGCATCTA	0.742
ACTAGTTGGTCAGCTGTGGTCACACACAATTCGG	0.965
GCTCGGAGGACAGGGTCAGAGCTTTGTCCGTAGA	2.37
AATACAGGGTCACTAGCCCAGAGTAGGTACGAAT	4.62
TAGCCTAGGGCATTGGGCCAGTATAGTACGCATC	1.21
TCTGCTAGGTCAACGATGGTCATCTAATCTGCTA	4.69
CCTCGGAGGACAACAGGAGGACAGAGCTGCCAGA	1.41
TAACCTAGGTCATGGGCCAGTATACCACGCGAAC	5.12
CGTCCATGGTCAGAGAGGTCAGTGAATGCCGAGT	4
CCGAGTAGGTTATGGGGCATTTAGGCAACGGTGA	0.435
TCTACCAGGCCAGAGGGTCACTCAAGAGGTACGG	2.46
AGAACGAGGGCAATGAGTTGATAGCACGGGTGGC	1.54
ACAGACAGGTGATGACGGTAACTCAGGCTATCAT	0.261
GCTCGGAGGACAAGGTCAGCGCTTTGTCCGTAGA	4.29
CAAATTAGGTCACAGAGGTCAAAGTCCGTGCGTA	7.81
ACAGACAGGTGATGAAGGTAACCCAGGCTATCAT	0.392
TTTTGTAGATCAGCAGGTTAAGAAAGCTGGCCAA	-0.252
CGTCCAAGGTCAGAGTGGTCAGTGAATGCCGAGT	5.48
CGAACTAGGTCATTGCCAGGACAGTGAATAGTAA	4.21
ACTAGTTGGTCTGCTGAGGTCACACACAATTCGG	2.94

Sequence	PBM binding z-score
ATCGAAAGGTCGACGTGAGTATAGAGAAAGGGAA	3.91
AATACAGGGTCATCGTAGGCCAAAGTACGCACAG	5.3
GCTGCTTGGTCAGGTTGGTCAGCTAACGGGTACG	0.0673
TCTTGTAGATCAACAGGACGTTAAGAAAGATCGA	0.151
TATACAGGGTCCAAGGCCAGAGTACGAATGTCGA	1.15
TCTTGTAGATCAAGCAAGTTAAGAAAGCCTGAGT	-0.386
GCTGCTAGGTCAGGTTGGTCAGCTACCGGGTACG	3.73
CGTCCAAGGTCAATGCTAGGTCATTGAAAGCATT	7
TCATATAGGTAAAACAGGTGAAAGTCGGCATCTA	0.226
AGACTGAGGTTATTAAGATCAGGGAATTGCGGTC	0.72
ATCGTAAGGTCGACGAGGTGAGTATACACCGTTT	3.23
CGTCCTAGGTCAGAGAGGTCAGTGAATGCCGAGT	5.94
CCTCGGAAGACAACAGGAGGTCAGAGCTGCCAGA	1.99
TAACCTAGGTCAGATCGGGCCAGTATACGCTATA	3.68
AATCAAAGTTCAGGACGAGGTAACGTAAAGCACG	4.55
CCGACTGGGGCAGAAAGGTTATCATACCATCCGG	1
CGAACTAGGTCATTGACAGGACAGTGCATAGTAA	4.3
TATACAGGGGCAAAGGCCAGAGTACGAATGTCGA	1.85
CGAACTAGGTCATTGACAGGACAGTGATTAGTAA	4.52
AGAACGAGGTTACCAAAGATCAGGGAAACGCTTG	1.91
